Test results as given in PubChem BioAssay (Tox21).
Inconclusive results are not listed. A number with no mark means an inactive call. Calls of active or inactive are those of the source. Calls follow the shape of the dose curve; as a rule, active = well fitted cell-killing curve with a large enough effect in the repeat runs; inconclusive = weak or mixed curves, or effect the other way; inactive = no such curve, though single readings can be large or run the other way.

Assay: qHTS assay to identify small molecule antagonists of the vitamin D receptor (VDR) signaling pathway - cell viability counter screen (AID 743225); also: nearly all actives have a fitted effect of over 50% in size
Conditions: VDR-bla HEK293T viability, CellTiter-Glo luminescence, 16 h; series mostly up to 61 µM; viability change, negative = cytotoxic: at the top concentration
Text: U.S. Tox21 Program National Center for Advancing Translational Sciences [NCATS] NIH Chemical Genomics Center [NCGC] U.S. Environmental Protection Agency [EPA] National Institutes of Environmental Health Sciences [NIEHS] National Toxicology Program [NTP] U.S. Food and Drug Administration [FDA] Tox21 Assay Overview: The vitamin D receptor (VDR), a member of nuclear hormone receptor superfamily, plays a critical role in calcium homeostasis and bone metabolism. It is also involved in cell differentiation and growth, and thrombogenicity. To identify the compounds that inhibit VDR signaling, the VDR-UAS-bla HEK 293T cell line (Invitrogen, Carlsbad, CA, USA) containing a beta-lactamase reporter gene under the control of an upstream activator sequence (UAS) was used to screen the Tox21 10K compound library. The cytotoxicity of the Tox21 compound library against the VDR-bla cell line was tested in parallel by measuring the cell viability using CellTiter-Glo assay (Promega, Madison, WI) in the same wells.
Tox21 Assay Protocol Summary: VDR-bla cells were dispensed at 2,000 cells/5 uL of assay medium per well into black wall/clear-bottom 1536-well plates using a Multidrop Combi (Thermo Fisher Scientific, Waltham, MA) dispenser. After the assay plates were incubated at a 37C and 5% CO2 for 4 h, 23 nL of compounds dissolved in DMSO, positive controls or DMSO only was transferred to the assay plate by a Pintool station (Kalypsys, San Diego, CA), followed by addition of 1 uL of 1-alpha, 25-Dihydroxy Vitamin D3 (3 nM, final concentration in the wells) using a Bioraptr Flying Reagent Dispenser (FRD) workstation (Beckman Coulter, Indianapolis, IN). The plates were incubated at 37C and 5% CO2 for 16 h, and then 1 uL of LiveBLAzerTM B/G FRET substrate was added using a Bioraptr FRD. The plates were incubated at room temperature for 2 h and fluorescence intensity was measured by an Envision plate reader (PerkinElmer, Shelton, CT). For cell viability readout that measures cytotoxicity, 3 ul/well of CellTiter-Glo reagent was added into the assay plates using a Bioraptr FRD. After 30 min incubation at room temperature, the luminescence intensity in the plates was measured using a ViewLux plate reader (PerkinElmer).
% is scaled to controls: 0 for no effect and ±100 for the full control effect; potency is read from the fitted curve at half-maximal effect.

SMILES | viability change, negative = cytotoxic | Potency
O=C(CCCN1CCC(O)(c2ccc(Br)cc2)CC1)c1ccc(F)cc1 | -9.08% | –
Cn1c(=O)c2c(ncn2CC(=O)O)n(C)c1=O | 4.77% | –
OCCSc1ccccc1 | 1.57% | –
CCOc1cc(N)c(Cl)cc1C(=O)NCC1CN(Cc2ccc(F)cc2)CCO1 (stereo not given) | -1.83% | –
Cc1cc(C(=C2C=CC(=Nc3ccc(S(=O)(=O)O)cc3S(=O)(=O)O)C=C2)c2ccc(Nc3ccc(S(=O)(=O)O)cc3)cc2)ccc1N | -10.9% | –
O=C(O)c1cccnc1C(=O)O | 6.81% | –
CC(C)OCC1CO1 (stereo not given) | 0.147% | –
COC(=O)Nc1nc2ccc(C(=O)c3cccs3)cc2[nH]1 | -5.31% | –
C[Si](NC1CCCCC1)(NC1CCCCC1)NC1CCCCC1 | -20.9% | –
CC[C@@H]([C@H](C)O)n1ncn(-c2ccc(N3CCN(c4ccc(OC[C@@H]5CO[C@@](Cn6cncn6)(c6ccc(F)cc6F)C5)cc4)CC3)cc2)c1=O | – | 23.9 µM (active)
Cc1cc(OI)c(C(C)C)cc1-c1cc(C(C)C)c(OI)cc1C | 8.48% | –
Nc1c(I)cc(I)c(C(=O)N(CCC(=O)O)c2ccccc2)c1I | 1.59% | –
CC(N)CN (stereo not given) | -0.725% [at 78.8 µM] | –
CC(=O)Nc1ccc(N)cc1 | 6.51% [at 78.8 µM] | –
CC(Cl)C(Cl)Cl (stereo not given) | -3.21% | –
O=C(O)Cc1ccc(-c2ccccc2)cc1 | 5.03% | –
Nc1nccs1 | 2.65% | –
Nc1nc(Cl)nc2c1ncn2[C@@H]1O[C@H](CO)[C@@H](O)[C@@H]1F | 1.1% | –
O=C(CCCCCCCCC#CI)Oc1ccccc1 | 7.26% | –
NC(=O)N(O)[C@@H]1COc2cc(OCc3ccccc3)ccc21 | 0.228% | –

SMILES | viability change, negative = cytotoxic | Potency
CN1C(=O)CC(C)(c2ccccc2)C1=O (stereo not given) | 12.1% | –
CCOC(=O)c1ccccc1OC | -11.9% | –
CCCCC(=O)O[C@]1(C(=O)CO)[C@@H](C)C[C@H]2[C@@H]3CCC4=CC(=O)C=C[C@]4(C)[C@@]3(F)[C@@H](O)C[C@@]21C | -7.98% | –
OC/C(Br)=C(\Br)CO | 0.0158% | –
CCCCN(CCCC)CCCOC(=O)c1ccc(N)cc1 | -21.5% | –
COCCOC | 0% | –
NC(=O)Cn1c(=O)cc(CCN2CCN(c3nccc4sccc34)CC2)c2ccc(F)cc21 | -3.39% | –
C=CC(C)=CCC=C(C)C | 12.1% | –
O=C(N/N=C/c1ccc([N+](=O)[O-])o1)c1ccc(O)cc1 | -9.75% | –
CC(=O)CC(c1ccc([N+](=O)[O-])cc1)c1c(O)c2ccccc2oc1=O (stereo not given) | 0.985% | –
CCOCCn1c(C2CCN(CCc3ccc(C(C)(C)C(=O)O)cc3)CC2)nc2ccccc21 | 0.251% | –
CO[C@@]12[C@H](COC(N)=O)C3=C(C(=O)C(C)=C(N)C3=O)N1C[C@@H]1N[C@@H]12 | -1.32% | –
CCOC(=O)OCC | 23.6% [at 78.8 µM] | –
COc1cc2c(N3CCN(C(=O)Nc4ccc(OC(C)C)cc4)CC3)ncnc2cc1OCCCN1CCCCC1 | -12.4% | –
CC(=O)N(c1onc(C)c1C)S(=O)(=O)c1ccc(N)cc1 | 11.1% | –
Cc1ccc(S(=O)(=O)NC2CCCCC2)cc1 | 0.217% | –
CCC(C)(O)CCC=C(C)C (stereo not given) | 8.75% | –
C[C@@H]1C[C@H]2[C@@H]3CCC4=CC(=O)C=C[C@]4(C)[C@@]3(F)[C@@H](O)C[C@]2(C)[C@H]1C(=O)CO | 1.14% | –
CCCC(=O)O[C@]1(C(=O)COC(=O)CC)CC[C@H]2[C@@H]3CCC4=CC(=O)CC[C@]4(C)[C@H]3[C@@H](O)C[C@@]21C | -3.63% [at 28.5 µM] | –
CO[C@H]1O[C@H](CO)[C@@H](O)[C@H](O)[C@H]1O | 0% | –
